16 compounds from PubChem BioAssay can be followed below.

For some of these results: Measured potencies and affinities stand elsewhere. Active and inactive are the calls of the source.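 Rule for the calls, unless noted: active = earlier screen potentiator hit that boosts the TRPC4 ion channel at some dose, with a dose response; inactive = no potentiation, no dose response, or not a prior hit.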

Assay [1] concerns TRPC4 beta (transient receptor potential cation channel C4), mouse. The assay is described as follows: activators of mouse TRPC4 channel, confirmation, cell-based, Fluo4 calcium, HEK293 TRPC4beta/mu-opioid, duplicates, 10 µM (AID 2426;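 active = fluorescence ratio normalized to control raised more than 50% in primary screen plus both repeat runs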). Conditions: Fluo4 calcium fluorescence, at 10 µM; hits give high values.
Assay [2] relates to transient receptor potential cation channel C4 beta (TRPC4), mouse. The assay is described as follows: activators of mouse TRPC4 channel, confirmation, cell-based, second round, Fluo4, HEK293 TRPC4beta/mu-opioid, 1 µM (AID 2461;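 active = primary screen active and over 50% activation in each of two duplicate runs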). The following applies: Fluo4 calcium fluorescence, at 1 µM; hits give high values.
In assay [3] the test system is TRPC4 (transient receptor potential cation channel C4 beta), mouse. Briefly: positive allosteric modulators of mouse TRPC4, confirmation, cell-based, second round, Fluo-4, HEK293 TRPC4beta/mu-opioid, 1 µM (AID 2554;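 active = primary screen hit whose fluorescence ratio, in both repeats, exceeds the weak agonist control mean by 3 SD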). Conditions: DAMGO EC20, Fluo-4 calcium flux, at 1 µM; hits give high values.
Assay [4] deals with TRPC4 beta (transient receptor potential cation channel C4), mouse. The assay is described as follows: positive allosteric modulators of mouse TRPC4, confirmation, cell-based, Fluo-4, HEK293 TRPC4beta/mu-opioid (AID 2555;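 active = primary screen hit whose calcium fluorescence ratio, in both repeats, exceeds the weak agonist control mean by 3 SD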). The following applies: DAMGO EC20, Fluo-4 calcium flux, at 10 µM; hits give high values. On the technique in general: Calcium flux is commonly read through the fluorescence of an indicator in the cells.

For assay [5], the target named is Short transient receptor potential channel 4 (Mus musculus) (UniProt Q9QUQ5). The assay is described as follows: inhibitors of mouse TRPC4 channel, confirmation, cell-based, Fluo4, HEK293 TRPC4beta/mu-opioid (AID 2636;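 active = calcium signal cut by more than 3 SD below the full-agonist control yet still positive, in both repeats and the earlier primary screen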). Conditions: DAMGO, Fluo4 calcium flux, at 10 µM; hits give high values.
The target is the same in assay [6]. Briefly: inhibitors of mouse TRPC4 channel, confirmation, cell-based, second round, Fluo4, HEK293 TRPC4beta/mu-opioid, 1 µM (AID 2637;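 active = calcium signal ratio cut to more than 3 SD under the fully stimulated control mean yet still positive, in both repeats and the primary screen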;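 for inhibition: percent of integrated ratio relative to wells lacking test compound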). Conditions: Fluo4 calcium flux, DAMGO, at 1 µM; hits give high values.
The target is the same in assay [7]. The assay is described as follows: mouse TRPC4 channel activators, dose response, cell-based, HEK293 TRPC4/mu-opioid, Fluo-4 calcium (AID 434937;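 active = primary screen activator hit with a dose response curve and TRPC4 channel activation at any tested dose; inactive = no activation, no dose response, or not a primary hit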).
For assay [8] the target is unchanged. Briefly: TRPC4 positive allosteric modulators, dose response, cell-based, HEK293 TRPC4/mu-opioid, Fluo-4 calcium, EC20 DAMGO (AID 434941).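 Note: calcium entry triggered by an EC20 dose of DAMGO at the co-expressed mu-opioid receptor.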
Assay [9] concerns the target Short transient receptor potential channel 6 (Mus musculus) (UniProt Q61143). The assay is described as follows: inhibition of mouse TRPC6 channel, confirmation, selectivity assay for TRPC4 inhibitor project, cell-based, HEK293, membrane potential dye, duplicate (AID 434948;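 active = active in primary screen and both duplicates, each dropping signal beyond three positive-control SD with fluorescence still positive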). The following applies: HEK293 TRPC6, membrane potential dye fluorescence, at 10 µM, stimulated with maximal-effect acetylcholine; hits give high values.

Assay [10] has the same target. The assay is described as follows: activation of mouse TRPC6 channel, confirmation, selectivity assay for TRPC4 activator project, cell-based, HEK293, membrane potential dye, duplicate (AID 434950;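 active = membrane potential signal rise above negative control mean plus 3 SD in both duplicates, also active in the earlier TRPC4 screen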;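 for activation: 0% = buffer only wells and 100% = acetylcholine maximal-effect wells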). Conditions: HEK293 TRPC6, membrane potential fluorescence, at 10 µM; hits give high values.
The target is the same in assay [11]. The assay is described as follows: TRPC6 potentiation by TRPC4 potentiator hits, confirmation, selectivity assay for TRPC4 potentiator project, HEK293 cells, membrane potential dye, duplicate (AID 434952;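 active = compound raising the membrane signal above positive-control mean plus 3 SD in both repeats, and a primary screen hit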). The following applies: HEK293 TRPC6, membrane potential dye fluorescence, at 10 µM, maximal acetylcholine added after compound; hits give high values.
Assay [12] concerns the target Short transient receptor potential channel 4 (Mus musculus) (UniProt Q9QUQ5). Briefly: calcium flux activators in TRPC4/5HT1a cells, counter-screen for TRPC4 activator project, cell-based, second counter screen, HEK293 TRPC4/5HT1a, Fluo-4 (AID 434977;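 active = calcium signal rise above buffer-control mean plus 5 SD in both duplicates, and also a hit in the primary screen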). Conditions: Fluo-4 calcium flux, at 10 µM; hits give high values.
Assay [13] can be described thus: calcium flux inhibitors in TRPC4/5HT1a cells, confirmation, counter-screen for TRPC4 inhibitor project, cell-based, second counter screen, HEK293 TRPC4/5HT1a, Fluo-4 (AID 434978;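 active = primary screen active whose calcium signal fell more than 3 SD beyond the full-serotonin control mean in both duplicate plates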;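 for outcome: serotonin given first at submaximal then at maximal dose after compound preincubation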). The following applies: Fluo-4 calcium flux, at 10 µM, serotonin added to trigger calcium flux; hits give high values.
Assay [14] has as its system TRPC4 (mouse), co-expressed with 5HT1a in HEK293. The assay is described as follows: calcium flux potentiators in TRPC4/5HT1a cells, confirmation, counter-screen for TRPC4 potentiator project, cell-based, second counter screen, HEK293 TRPC4/5HT1a, Fluo-4 (AID 434979;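 active = signal rise over 3 SD above mean of control wells given weak agonist, in both repeats and first screen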). Conditions: Fluo-4 calcium flux, at 10 µM, serotonin added at its EC20 dose; hits give high values.
The nature of assay [15]: calcium flux activation in mu-opioid HEK293 cells, confirmation, counter-screen for TRPC4 activator project, cell-based, HEK293 mu-opioid receptor line (AID 449723;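 active = hit in primary screen, with calcium signal over 5 SD above buffer well mean in both duplicates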;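 note: counter screen cells carry the mu-opioid receptor alone and lack TRPC4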). Conditions: Fluo-4 calcium fluorescence, at 10 µM; hits give high values.
Assay [16] in a line: calcium flux enhancement in mu-opioid HEK293 cells, confirmation, counter-screen for TRPC4 allosteric potentiator project, cell-based, HEK293 mu-opioid receptor line (AID 449724;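 active = calcium signal rise more than 3 SD above the low-dose agonist control mean, in both duplicate plates and the primary screen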;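 note: HEK293 cells carrying mu-opioid receptor only with no TRPC4 channel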). The following applies: Fluo-4 calcium flux, at 10 µM, compound added before EC20 DAMGO stimulus; hits give high values.

Sequence of Short transient receptor potential channel 6 (Mus musculus) (Q61143 whole entry, looked up): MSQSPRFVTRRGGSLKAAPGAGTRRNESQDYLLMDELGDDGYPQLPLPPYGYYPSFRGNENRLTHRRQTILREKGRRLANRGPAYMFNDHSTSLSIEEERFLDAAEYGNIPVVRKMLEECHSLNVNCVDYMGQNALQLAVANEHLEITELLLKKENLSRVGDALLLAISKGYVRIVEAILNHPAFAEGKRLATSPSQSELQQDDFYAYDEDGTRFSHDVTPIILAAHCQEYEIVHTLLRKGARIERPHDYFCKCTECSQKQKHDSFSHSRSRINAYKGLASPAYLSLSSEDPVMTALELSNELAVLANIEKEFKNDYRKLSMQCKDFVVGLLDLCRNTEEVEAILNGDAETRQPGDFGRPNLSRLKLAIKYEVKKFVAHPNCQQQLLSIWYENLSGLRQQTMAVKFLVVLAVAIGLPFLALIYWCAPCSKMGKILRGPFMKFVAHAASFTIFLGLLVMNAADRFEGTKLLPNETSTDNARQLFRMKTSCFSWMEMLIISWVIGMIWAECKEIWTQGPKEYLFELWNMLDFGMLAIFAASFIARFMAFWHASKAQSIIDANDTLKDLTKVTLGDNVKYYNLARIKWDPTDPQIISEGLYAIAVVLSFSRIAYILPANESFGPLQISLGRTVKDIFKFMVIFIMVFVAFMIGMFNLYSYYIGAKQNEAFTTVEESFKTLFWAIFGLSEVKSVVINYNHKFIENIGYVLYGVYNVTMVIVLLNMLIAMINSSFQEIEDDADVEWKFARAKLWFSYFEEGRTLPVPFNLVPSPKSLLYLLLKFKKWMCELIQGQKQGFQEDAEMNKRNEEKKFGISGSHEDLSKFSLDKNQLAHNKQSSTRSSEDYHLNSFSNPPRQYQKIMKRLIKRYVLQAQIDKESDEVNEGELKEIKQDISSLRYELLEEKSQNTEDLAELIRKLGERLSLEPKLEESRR
Sequence of Short transient receptor potential channel 4 (Mus musculus) (Q9QUQ5 whole entry, looked up): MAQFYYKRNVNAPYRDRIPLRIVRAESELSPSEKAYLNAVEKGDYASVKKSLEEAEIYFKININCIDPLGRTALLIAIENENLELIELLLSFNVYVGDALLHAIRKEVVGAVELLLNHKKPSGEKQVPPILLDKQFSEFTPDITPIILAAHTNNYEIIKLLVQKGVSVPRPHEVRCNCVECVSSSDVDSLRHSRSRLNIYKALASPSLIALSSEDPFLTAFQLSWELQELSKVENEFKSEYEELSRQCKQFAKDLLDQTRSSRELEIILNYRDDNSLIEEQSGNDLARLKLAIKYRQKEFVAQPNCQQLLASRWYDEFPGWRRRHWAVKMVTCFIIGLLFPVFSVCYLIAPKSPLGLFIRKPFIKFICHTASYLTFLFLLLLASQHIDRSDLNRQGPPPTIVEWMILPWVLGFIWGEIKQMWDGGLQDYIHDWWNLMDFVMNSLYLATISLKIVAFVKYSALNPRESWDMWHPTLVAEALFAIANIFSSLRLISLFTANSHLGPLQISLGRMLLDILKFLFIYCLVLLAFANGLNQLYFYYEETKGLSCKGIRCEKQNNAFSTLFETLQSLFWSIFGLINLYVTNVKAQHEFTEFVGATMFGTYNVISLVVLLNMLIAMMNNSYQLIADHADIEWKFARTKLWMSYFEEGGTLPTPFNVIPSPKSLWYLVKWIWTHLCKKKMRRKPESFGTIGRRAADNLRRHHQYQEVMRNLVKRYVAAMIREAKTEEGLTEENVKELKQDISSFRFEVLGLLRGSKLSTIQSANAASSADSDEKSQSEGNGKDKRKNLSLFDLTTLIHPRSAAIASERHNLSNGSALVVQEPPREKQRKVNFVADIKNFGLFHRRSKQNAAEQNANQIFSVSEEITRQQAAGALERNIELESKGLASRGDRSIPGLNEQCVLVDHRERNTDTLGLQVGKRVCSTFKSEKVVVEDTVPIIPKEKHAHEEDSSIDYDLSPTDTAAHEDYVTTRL

On to `COc1ccc([N+](=O)[O-])cc1NCc1ccco1`, for which the outcome in assay [1], in [2], in assay [3], in [4], in assay [6] and in [7] was inactive. In addition, the result in [8], in [9], in assay [10], in assay [11], in assay [12] and in assay [13] was inactive. Besides, the outcome in assay [14], in [15] and in [16] was inactive. Also, the inhibition (as a rule, the relative decrease from the control value, in per cent) in [5] was 69% (active).

With `CCOC(=O)C1(Cc2ccccc2)CCN(Cc2ccc(C)s2)CC1`, the outcome in assay [1], in [2], in [3], in [4], in [6] and in assay [7] was inactive. In addition, the outcome in assay [8], in [9], in assay [10], in [11], in assay [12] and in assay [14] was inactive. Further, the outcome in assay [15] and in assay [16] was inactive. Also, the inhibition in assay [5] is 88% (active); in assay [13], 13.9% (active).

As to `COc1ccc(Cn2nnnc2C(c2cc3cc(C)ccc3[nH]c2=O)N2CCN(C)CC2)cc1` (stereo unspecified), the outcome in assay [1], in assay [2], in [3], in [4], in assay [6] and in assay [7] was inactive. For the same compound, the outcome in assay [8], in [9], in [10], in [11], in [12] and in [13] was inactive. Further, the result in [14], in assay [15] and in assay [16] was inactive. The inhibition in assay [5] is 83% (active).

In the case of `Fc1ccc(-n2cc(CNCCc3ccncc3)c(-c3ccccc3Cl)n2)cc1`, the outcome in assay [1], in assay [2], in [3], in [4], in assay [5] and in assay [6] was inactive. Further, the outcome in [7], in assay [8], in assay [9], in assay [10], in assay [11] and in [12] was inactive. Besides, the result in assay [13], in [14], in assay [15] and in assay [16] was inactive.

As to `CCCn1c(=N)n(CC(=O)C(C)(C)C)c2ccccc21`, the outcome in [1], in assay [2], in assay [3], in [4], in [6] and in assay [7] was inactive. Further, the outcome in [8], in assay [9], in [10], in assay [11], in [12] and in [14] was inactive. Further, the outcome in assay [15] and in [16] was inactive. Further, the figures for the inhibition in assay [5] and in [13] were 92% (active) and 42.4% (active), respectively.

In the case of `Cc1nn(C)c(C)c1Sc1ccc(Br)cc1`, the result in assay [1], in assay [2], in assay [3], in [4], in assay [6] and in assay [7] was inactive. In addition, the result in assay [8], in assay [9], in [10], in assay [11], in assay [12] and in [14] was inactive. Moreover, the outcome in [15] and in [16] was inactive. For the same compound, the inhibition was 82% (active) in assay [5] and 24.8% (active) in assay [13].

With `CCC(C)[C@H](Nc1nc(-c2ccccc2)nc2c1oc1ccccc12)C(=O)O` (stereo partly specified), the result in [1], in [2], in [3], in assay [4], in assay [6] and in assay [7] was inactive. Besides, the outcome in assay [8], in assay [9], in assay [10], in [11], in assay [12] and in assay [13] was inactive. Also, the result in [14], in assay [15] and in [16] was inactive. For the same compound, in assay [5], the inhibition was 89% (active).

As to `O=[N+]([O-])c1cccc(N(CC(O)CN2CCCC2)S(=O)(=O)c2ccccc2)c1` (stereo unspecified), the outcome in [1], in assay [2], in [3], in assay [4], in assay [6] and in assay [7] was inactive. For the same compound, the outcome in assay [8], in [9], in assay [10], in assay [11], in [12] and in assay [13] was inactive. In addition, the outcome in [14], in assay [15] and in assay [16] was inactive. Moreover, in [5], the inhibition is 101% (active).

`Cc1ccn2c(-c3csc(NCc4ccco4)n3)c(C)nc2c1`: the result in assay [1], in assay [2], in assay [3], in assay [4], in assay [6] and in assay [7] was inactive. Moreover, the result in [8], in assay [9], in assay [10], in [11], in assay [12] and in assay [14] was inactive. The result in assay [15] and in assay [16] was inactive. Besides, the results for the inhibition in assay [5] and in assay [13] were 96% (active) and 22.8% (active), respectively.

In the case of `COc1ccccc1N1CCN(CCCNC(=O)Nc2ccccc2)CC1`, the outcome in assay [1], in assay [2], in assay [3], in assay [4], in assay [7] and in [8] was inactive. The call in assay [9], in assay [10], in assay [11], in assay [12], in [14] and in [15] was inactive. Moreover, the result in assay [16] was inactive. The inhibition in assay [5] was 95% (active); in [6], 61% (active); in [13], 22.6% (active).

With `Fc1ccccc1CNCCC(Cc1ccccc1)c1ccc2c(c1)OCO2` (stereo unspecified), the result in [1], in [2], in assay [3], in [4], in assay [5] and in [6] was inactive. For the same compound, the result in [7], in assay [8], in [9], in assay [11], in [12] and in assay [13] was inactive. The result in [14], in assay [15] and in [16] was inactive. For the same compound, the activation in assay [10] was 48% (active).

With `CN1CCN(c2ccc(NC(=O)c3ccc(-c4ccc(Cl)cc4)o3)cc2)CC1`, the result in assay [1], in assay [2], in assay [3], in [4], in assay [7] and in assay [8] was inactive. Moreover, the compound was called inactive in [9], in assay [10], in assay [11], in assay [12], in assay [13] and in assay [14]. The outcome in [15] and in assay [16] was inactive. The figures for the inhibition in [5] and in [6] were 85% (active) and 58% (active), respectively.

With `Cc1[nH]c2ccc(C(=O)OC(C)C(=O)N(C)c3ccccc3)cc2c1C` (stereo unspecified), the outcome in [1], in [2], in [3], in assay [4], in assay [5] and in assay [6] was inactive. The result in assay [7], in assay [8], in assay [9], in [10], in [11] and in [12] was inactive. The outcome in [13], in assay [14], in [15] and in [16] was inactive.

On to `O=C(CSc1nc2[nH]ncc2c(=O)n1-c1ccccc1Br)NCc1ccccc1Cl`, for which the outcome in assay [1], in assay [2], in assay [3], in [4], in assay [5] and in assay [6] was inactive. Further, the result in [7], in assay [8], in assay [9], in assay [10], in assay [11] and in assay [12] was inactive. In addition, the result in [13], in assay [14], in assay [15] and in assay [16] was inactive.

For `CC(C)=CCN1CCN(Cc2cccc3nonc23)CC1CCO` (stereo unspecified), the result in [1], in assay [2], in [3], in [4], in [6] and in assay [7] was inactive. The result in assay [8], in assay [9], in assay [10], in assay [11], in [12] and in [14] was inactive. Moreover, the outcome in assay [15] and in assay [16] was inactive. In addition, the results for the inhibition in [5] and in assay [13] were 91% (active) and 33.3% (active), respectively.

`Cc1ccc(-c2csc(N(CCCN(C)C)C(=O)c3ccco3)n2)cc1`: the outcome in assay [1], in assay [2], in [3], in [4], in assay [5] and in assay [7] was inactive. Besides, the result in [8], in [10], in assay [11], in assay [12], in assay [13] and in assay [14] was inactive. Besides, the outcome in assay [15] and in assay [16] was inactive. Moreover, the inhibition is 52% (active) in assay [6] and 37.5% (active) in [9].
